In PubChem BioAssay AID778 (Sanford-Burnham Center for Chemical Genomics, 2007):
About 20,000 (21%) of roughly 96,000 compounds were called active. Not all results are given here. A number with no mark means an inactive call.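 Rule for the calls: active = CYP2C19 inhibition above a set limit at 5 µM in the primary screen (cut at about 50% in these data); inactive = the rest.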

These compounds were tested against Cytochrome P450 2C19 (Homo sapiens) (UniProt P33261) (assay: blockers of cytochrome P450 2C19 activity – biochemical, luminescence, ADME assay, primary screen (AID 778;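 note: plate controls were negative control wells for no effect and 2.5 mM tranylcypromine positive control for full effect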)). Details: CYP2C19 Supersomes, luciferin-H EGE luminescence, 30 min; at 5 µM; stronger effect = higher value.
Chain of Cytochrome P450 2C19 (Homo sapiens) (P33261 whole entry, looked up): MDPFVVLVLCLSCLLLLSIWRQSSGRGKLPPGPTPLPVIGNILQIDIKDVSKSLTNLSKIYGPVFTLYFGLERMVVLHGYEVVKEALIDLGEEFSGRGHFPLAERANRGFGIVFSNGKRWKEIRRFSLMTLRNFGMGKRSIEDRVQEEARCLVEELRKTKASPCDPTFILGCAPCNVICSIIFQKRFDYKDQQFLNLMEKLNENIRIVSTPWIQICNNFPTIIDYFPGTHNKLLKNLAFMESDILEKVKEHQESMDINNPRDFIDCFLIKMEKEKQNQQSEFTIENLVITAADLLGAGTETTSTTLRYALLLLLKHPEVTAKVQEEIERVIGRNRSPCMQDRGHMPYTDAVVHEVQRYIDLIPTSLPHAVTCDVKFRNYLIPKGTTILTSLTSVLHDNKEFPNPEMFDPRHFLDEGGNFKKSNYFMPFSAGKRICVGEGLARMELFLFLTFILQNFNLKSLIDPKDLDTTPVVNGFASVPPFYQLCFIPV
With `COc1ccc(OC)c(S(=O)(=O)Nc2ccccc2F)c1` the inhibition was 85.9% (active). With `O=C1CSC(=O)N1CCOCCN1C(=O)CSC1=O` the inhibition was 15.9%. `COC(=O)c1nc(NC(=O)c2ccc(Cl)cc2)n[nH]1` showed an inhibition of -2.9%. `Cn1c(SCC(=O)Nc2cccc(NC(=O)c3cccs3)c2)nnc1-c1ccncc1` was tested, and the inhibition was 54% (active). For `CCc1nnc(NC(=O)CSc2nc3c(c(=O)n2-c2ccccc2OC)SCC3)s1`, the inhibition was 11.4%. Work on `CCOC(=O)Cc1csc(NC(=O)C(C)(C)C)n1` yielded an inhibition of 15.4%. In the case of `Cc1cccc(CCNS(=O)(=O)c2ccc(S(=O)(=O)NC3CCCC3)cc2)c1`, the inhibition is reported as 67.1% (active). In the case of `COc1ccc(C(c2nnnn2Cc2cccs2)N2CCN(c3ccccc3)CC2)cc1OC` (configuration not stated), the inhibition is reported as 69.8% (active). `COc1cccc(Nc2nnc(SCC(=O)N3CC(C)OC(C)C3)s2)c1` (configuration not stated) showed an inhibition of 36%. In the case of `COC(=O)c1c(C)c(C)nc(N)c1C#N`, the inhibition is reported as -7.3%. For `CC(NC(=O)c1ccc(Cl)cc1)C(=O)N1CCCCC1` (configuration not stated), the inhibition was 77.5% (active). `CSCCC(NC(N)=O)C(=O)N(C)CC(=O)Nc1ccc(C)cc1` (configuration not stated) showed an inhibition of 3.3%. For `c1nnc2c3c4c(sc3ncn12)CCC4`, the inhibition was 1.2%. `Cc1ccc(-c2nnc(-c3ccc(NC(=O)c4cccs4)cc3)o2)cc1` gave an inhibition of 22.1%. `C/C(CC(O)(/C=N/O)c1ccccc1)=N\O` (configuration not stated) gave an inhibition of -13%. `CCOC(=O)N1CCN(C(=O)COc2ccc(Cl)cc2C)CC1` gave an inhibition of 14.4%. Work on `Cc1cc(NC(=O)c2cnn3cccnc23)n(-c2ccccc2)n1` yielded an inhibition of 25%. Compound `CC1CN(C(=O)CN2C(=O)NC(C)(c3ccccc3)C2=O)CC(C)O1` (configuration not stated) has an inhibition of -12.4%. `COc1ccc(Nc2oc(-c3ccccc3Cl)nc2C#N)cc1` gave an inhibition of 1.2%. `CCCCN(C)Cc1c(C)[nH]c2ccc(Cl)cc2c1=O` gave an inhibition of -11.4%. Compound `CCOC(=O)C1CCN(C(=O)C2CCN(S(=O)(=O)CC)CC2)CC1` has an inhibition of -18.2%. With `CCOC(=O)Cn1c(CN(Cc2ccccc2)Cc2ccccc2)nc2c1c(=O)[nH]c(=O)n2C` the inhibition was 16.4%. `Cc1ccc(CNC(=O)COc2ccc(S(=O)(=O)NC(C)C)cc2)cc1` showed an inhibition of 38.8%. Compound `Cc1c(C#N)c(NC(=O)c2ccccc2)n(Cc2ccccc2)c1C` has an inhibition of 22.6%. In the case of `CCOC(=O)N1CCN(C(=O)C2CCN(S(C)(=O)=O)CC2)CC1`, the inhibition is reported as -15%. For `O=C(COc1ccccc1)N1CCc2ccccc2C1`, the inhibition was 87.9% (active). `O=C(Cn1nc(C(F)(F)F)c2c1CCC2)NCc1ccc(F)cc1` was tested, and the inhibition was 45.9%. With `CS(=O)(=O)N(CC(=O)NCc1ccco1)c1ccc2c(c1)OCO2` the inhibition was 59.5% (active). For `CCNC(=S)NNC(=O)Cc1ccccc1`, the inhibition was 18.2%. `COc1ccccc1C(=O)N1CCNC(=O)C1CC(=O)Nc1ccc(Cl)cc1` (configuration not stated) was tested, and the inhibition was 12.1%. Work on `CCCS(=O)(=O)N1CCCC(C(=O)N2CCN(c3ccccc3)CC2)C1` (configuration not stated) yielded an inhibition of -4.5%. With `Cc1cc(C)n(C(=O)c2ccc(S(=O)(=O)N3CCCC3)cc2)n1` the inhibition was 68.7% (active). With `CCOc1ccc2nc(NCCNS(=O)(=O)c3ccccc3)c(C#N)cc2c1` the inhibition was 24.6%. For `O=C(CN1C(=O)NC2(CCCC2)C1=O)Nc1ccc(F)c(F)c1F`, the inhibition was 0.4%. In the case of `O=C(Nc1ccc(Oc2ccccc2)cc1)c1ccco1`, the inhibition is reported as 59.9% (active). With `O=C1CCc2cc(S(=O)(=O)N3CCC(C(=O)NCc4ccccc4Cl)CC3)ccc2N1` the inhibition was 88.6% (active). For `Cc1cc(N(C)C)cc(C)[n+]1[O-]`, the inhibition was -6.3%. For `O=C(CN1C(=O)c2ccccc2S1(=O)=O)N1CCc2ccccc21`, the inhibition was -7.4%. With `O=S(=O)(Nc1ccccc1N1CCOCC1)c1ccc(Cl)s1` the inhibition was 50.4% (active). `COc1ccc2c(Cl)c(-c3nnco3)sc2c1` was tested, and the inhibition was 19%. With `C=CCN(N=Nc1cccc([N+](=O)[O-])c1)c1cccc([N+](=O)[O-])c1` the inhibition was 19.3%. `COC(=O)C(C)n1cnc2c(nnn2-c2cccc(Cl)c2)c1=O` (configuration not stated) gave an inhibition of 24.7%. `CC(C)(C)n1nc2c(c1NC(=O)c1ccc(S(=O)(=O)N3CCCC3)cc1)CS(=O)C2` (configuration not stated) showed an inhibition of 10.7%. With `COc1cc(-c2nn3c(-c4cccc(C)c4)nnc3s2)cc(OC)c1OC` the inhibition was 79.2% (active). Compound `O=C(NC1CCN(Cc2ccccc2)CC1)c1ccccc1F` has an inhibition of 6.3%. With `CCC(=O)NC(=Nc1nc2ccccc2s1)NC(=O)CC` the inhibition was -0.9%. `N#Cc1nc(-c2ccc(OCc3ccccc3)cc2)oc1NCCCN1CCOCC1` was tested, and the inhibition was 7.4%. With `CN(C(=O)c1ccno1)c1nnc(-c2cccnc2)s1` the inhibition was -0.7%. For `CCCC(NC(=O)c1ccccc1)c1nc2ccccc2n1Cc1ccc(C(=O)OC)o1` (configuration not stated), the inhibition was 2.7%. In the case of `O=C(Cc1ccc(S(=O)(=O)N2CCOCC2)s1)NCCC(c1ccccc1)c1ccccc1`, the inhibition is reported as 41.9%. For `Cc1ccc(O)c(CNc2nc3ccccc3n2C)c1`, the inhibition was 39.6%. Work on `CC(C)C(=O)Nc1ccc2c(c1)oc1ccccc12` yielded an inhibition of 13.2%. Compound `O=c1cc(N2CCN(Cc3ccccc3)CC2)c(-c2ccccc2)n[nH]1` has an inhibition of 19%. For `COc1ccc(-c2cc(C(=O)n3cnc4ccccc43)c3ccccc3n2)cc1`, the inhibition was 74.8% (active). With `CN(C)/C(CN1CCCCC1)=C1\N=C(c2ccccc2)OC1=O` the inhibition was 63.8% (active). `CCCc1nc2ccccc2c(=O)n1NC(=O)c1c(O)c2ccccc2[nH]c1=O` was tested, and the inhibition was -11.7%. For `CCCC(=O)Nc1cccc(-c2cn3ccsc3n2)c1`, the inhibition was -11.8%. For `Cc1c(C(=O)OC(C)C)sc(NC(=O)c2cccnc2)c1C#N`, the inhibition was 1.5%. `COc1cccc(-c2cc3nc4c(c(N5CCC6(CC5)OCCO6)n3n2)CCCC4)c1` showed an inhibition of 24.8%. `Nc1ccc(Nc2ccccc2)cc1` gave an inhibition of 36.6%. Compound `Cc1ccc(C)c(NC(=O)c2ccc(OC(=O)c3ccco3)cc2)c1` has an inhibition of 4.9%. Work on `Cc1ccc2cc(C#N)c(SCC(=O)NCC3CCCO3)nc2c1C` (configuration not stated) yielded an inhibition of -2.3%. `COc1ccc(N2CCN(C(=O)CSc3ncnc4c3cnn4-c3ccc(OC)cc3)CC2)cc1` showed an inhibition of 5.1%. In the case of `COc1ccc(Nc2cc(=O)oc3ccccc23)cc1`, the inhibition is reported as 17.7%. For `CCCc1nnc(NC(=O)c2cccs2)s1`, the inhibition was 7.8%. `COc1ccc(CN2CCn3ncc(C(=O)Nc4ccc(Cl)cc4Cl)c3C2=O)cc1` was tested, and the inhibition was -8.8%. In the case of `O=C(c1ccco1)N1CCN(c2cccc(Cl)c2)CC1`, the inhibition is reported as 19.9%. `COc1ccc(Cn2c(C)c(C)c(C#N)c2NC(=O)Nc2ccc(F)cc2)cc1` showed an inhibition of 4.4%. For `CN1C(=O)c2ccc(NC(=O)C3CCCCC3)cc2C1=O`, the inhibition was -0.4%. Work on `CCN(Cc1cc2cc(C)ccc2[nH]c1=O)S(=O)(=O)c1ccccc1` yielded an inhibition of 31.8%. `CCC(=O)Nc1ccccc1N1CCN(S(C)(=O)=O)CC1` showed an inhibition of 10.6%. Work on `O=S(=O)(c1ccc(Br)cc1)c1nc(-c2ccccc2)oc1NCc1cccnc1` yielded an inhibition of 18.4%. Compound `CC1=C(C(=O)Nc2ccc(Cl)cc2)C(c2ccco2)NC(=O)N1` (configuration not stated) has an inhibition of 18.4%. Work on `C=CCNC(=O)c1cc(-c2ccccc2O)on1` yielded an inhibition of 45.7%. `CCOc1cccc(/C(O)=C2/C(=O)C(=O)N(CCOC)C2c2ccncc2)c1` (configuration not stated) was tested, and the inhibition was -18.2%. With `CCOC(=O)c1cc2occc2n1CC(=O)NC1CCC(C)CC1` (configuration not stated) the inhibition was 56.3% (active). `c1ccc2c(-c3nn4nnnc4c4ccccc34)cccc2c1` was tested, and the inhibition was 78.9% (active). Work on `COc1cccc(/C=N/NC(=O)c2cccc([N+](=O)[O-])c2)c1OS(=O)(=O)c1ccc(C)cc1` yielded an inhibition of 1.4%. `CC(=O)Nc1cccc(NC(=O)c2c(-c3ccccc3)noc2C)c1` was tested, and the inhibition was 67.3% (active). With `COc1cccc(N2CCN(C(=O)Nc3ccc4c(c3)NC(=O)CO4)CC2)c1` the inhibition was -6.5%. In the case of `CC1CCC(NC(=O)c2ccc(N3CCCC3=O)cc2)CC1` (configuration not stated), the inhibition is reported as -0.4%. Compound `CC1=NN(C(=O)c2ccccc2Br)C(O)(c2cccnc2)C1` (configuration not stated) has an inhibition of 16.7%. For `CCN1CCc2c(C#N)c(NCc3ccccc3)nc(NCCO)c2C1`, the inhibition was 9%. Work on `O=C(CN1CCOCC1)Nc1cc(Cl)ccc1Cl` yielded an inhibition of 48.8%. `O=C(CCCN1C(=O)c2ccccc2C1=O)Oc1ccc(Cl)cc1` gave an inhibition of 14.2%. With `Cc1ccc(NS(=O)(=O)c2c(C)[nH]c(=O)[nH]c2=O)cc1C` the inhibition was 1.6%. With `Cc1cc2cc(CNC(=O)c3cccs3)ccc2[nH]1` the inhibition was 86.8% (active). `Cc1ccc(S(=O)(=O)Nc2ccccc2CNc2c(C)n(C)n(-c3ccccc3)c2=O)cc1` was tested, and the inhibition was 95.6% (active). `COC(=O)CNC(=O)c1ccccc1F` was tested, and the inhibition was -5.1%. Compound `Cc1ccc(S(=O)(=O)N2CCC(C(=O)NCC3CCCO3)CC2)cc1` (configuration not stated) has an inhibition of 6.5%. In the case of `Cc1ccc(-n2c(=O)c(C#N)cc3c(=O)n4ccccc4nc32)cc1C`, the inhibition is reported as 6.5%. `CC(C)C1C2=C(CC(C)(C)CC2=O)ON1c1ccccc1` (configuration not stated) was tested, and the inhibition was 34.7%. In the case of `COc1ccc(-c2cc(C(F)(F)F)nc(NCc3cccnc3)n2)cc1`, the inhibition is reported as 73.4% (active). `Cc1[nH]c2ccccc2c1C(=O)COC(=O)C(C)C` showed an inhibition of 25.9%. In the case of `Cc1cccc(NC(=O)COc2ccccc2C)n1`, the inhibition is reported as 32%. For `Cc1c(NC(=O)c2cc(-c3ccc(Cl)s3)nc3ccccc23)c(=O)n(-c2ccccc2)n1C`, the inhibition was 18.3%. For `COc1cccc(-n2cc(C(=O)O)c3ccccc3c2=O)c1`, the inhibition was 1.5%. In the case of `O=C(COC(=O)c1n[nH]c2ccccc12)NCc1ccccc1`, the inhibition is reported as 76.4% (active). Compound `C#CCNc1nc(C(C)C)nc2c1nnn2Cc1ccccc1F` has an inhibition of 37.3%. `O=C(O)CCN=C1CCc2ccccc2N1` gave an inhibition of 0.2%. With `O=C(CN1CCN(c2ncc(C(F)(F)F)cc2Cl)CC1)Nc1ccc2c(c1)OCO2` the inhibition was 22%. `O=C(c1cccc(S(=O)(=O)N2CCOCC2)c1)N1CCOCC1` was tested, and the inhibition was -6.3%.
